Consider eleven compounds from PubChem BioAssay (Tox21).

Test [1] can be described thus: qHTS assay to identify small molecule antagonists of the glucocorticoid receptor (GR) signaling pathway - cell viability counter screen (AID 720693). Note: nearly all actives have a fitted effect of over 55% in size. Note: potency is the fitted concentration of half-maximal effect. On the technique in general: Quantitative high-throughput screening tests each substance at several concentrations.
Test [2] can be described thus: qHTS assay for identifying genotoxic compounds that show differential cytotoxicity against isogenic chicken DT40 cell lines with known DNA damage response pathways - wild type cell line (AID 743012). Note: nearly all actives have a fitted effect of over 60% in size. Note: potency is the fitted concentration of half-maximal effect. A digest of the protocol:
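Endpoint: CellTiter-Glo luminescence, 30 min RT. Cells: wild type DT40, 300/well. Exposure: compounds in DMSO, 40 h, 37 C/5% CO2, after ~0.5 h pre-incubation.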

The nature of test [3]: qHTS assay to identify small molecule antagonists of the androgen receptor (AR) signaling pathway - cell viability counter screen (AID 743033; note: nearly all actives have a fitted effect of over 45% in size; note: potency is the fitted concentration of half-maximal effect).
Test [4] concerns the target Androgen receptor (Homo sapiens) (UniProt P10275). Kind of test: qHTS assay to identify small molecule agonists of the androgen receptor (AR) signaling pathway using the MDA cell line (AID 743040; note: % is set by controls: 0 for no effect and ±100 for the full control effect; nearly all actives have a fitted effect of over 20% in size). A digest of the protocol:
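Luciferase read-out, ONE-Glo, 30 min RT. Cells: MDA-kb2 AR-luc, MMTV promoter with AR and GR response elements. Compound exposure 16 h, 37C, 0% CO2, after 5 h pre-incubation. qHTS agonist mode.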

Test [5] is described as follows: qHTS assay to identify small molecule antagonists of the androgen receptor (AR) signaling pathway using the MDA cell line - cell viability counter screen (AID 743041; note: % is set by controls: 0 for no effect and ±100 for the full control effect; nearly all actives have a fitted effect of over 45% in size). A digest of the protocol:
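Cytotoxicity counter screen: MDA-kb2 AR-luc cells, compound + R1881, 16 h, 37C, 0% CO2; CellTiter-Fluor added at 15.5 h, fluorescence read after 30 min.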

Test [6] can be described thus: qHTS assay to identify small molecule antagonists of the thyroid receptor (TR) signaling pathway - cell viability counter screen (AID 743064). Note: nearly all actives have a fitted effect of over 50% in size. Note: potency is the fitted concentration of half-maximal effect. A digest of the protocol:
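In rat pituitary GH3.TRE-Luc reporter cells co-exposed to compound and 1 nM T3 for 23.5 h, cytotoxicity was assessed with CellTiter-Fluor in the same wells, read by fluorescence.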

Test [7] can be described thus: qHTS assay to identify small molecule antagonists of the thyroid receptor (TR) signaling pathway (AID 743065). Note: nearly all actives have a fitted effect of over 55% in size. Note: potency is the fitted concentration of half-maximal effect. A digest of the protocol: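 GH3.TRE-Luc rat pituitary cells (two TREs driving luciferase) were dosed with compound, then stimulated with 1 nM T3 (final) for 23.5 h at 37 C. ONE-Glo luminescence was the read-out, with CellTiter-Fluor fluorescence as the cytotoxicity counter-screen.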

Test [8] deals with thyroid hormone receptor (rat, GH3 cells). Kind of test: qHTS assay to identify small molecule agonists of the thyroid receptor (TR) signaling pathway (AID 743066; calls by dose curve; note: % is set by controls: 0 for no effect and ±100 for the full control effect).
The target in test [9] is Estrogen receptor (Homo sapiens) (UniProt P03372). The test is described as follows: qHTS assay to identify small molecule antagonists of the estrogen receptor alpha (ER-alpha) signaling pathway (AID 743069; active = well fitted curve in the direction sought with a large enough effect in the signal ratio in the repeat runs, not every such curve was filed as active; inconclusive = weak or mixed curves, or effect the other way; inactive = no such curve, though single readings can be large or run the other way; the % refers to the signal ratio; note: potency is the fitted concentration of half-maximal effect). In outline:
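Beta-lactamase FRET fluorescence is read after 2 hr at room temperature with LiveBLAzer B/G substrate. Before that, ER-alpha-bla HEK293 cells sit 4 hr after plating, then receive compound plus 17beta-estradiol and incubate 18 hr at 37C.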

A short description of test [10]: qHTS assay to identify small molecule antagonists of the estrogen receptor alpha (ER-alpha) signaling pathway - cell viability counter screen (AID 743074; calls by dose curve;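 note: HEK293 cells carrying ER-alpha-UAS-bla reporter stimulated with 17beta-estradiol; nearly all actives have a fitted effect of over 45% in size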; note: potency is the fitted concentration of half-maximal effect).
Test [11] deals with Estrogen receptor (Homo sapiens) (UniProt P03372). The test is described as follows: qHTS assay to identify small molecule agonists of the estrogen receptor alpha (ER-alpha) signaling pathway (AID 743075; calls by dose curve;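 note: HEK293 GripTite cells with ER-alpha and UAS-driven beta-lactamase reporter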; note: potency is the fitted concentration of half-maximal effect; for activation: % is set by controls: 0 for no effect and ±100 for the full control effect). Particulars: HEK293 ER-alpha-UAS-bla, beta-lactamase FRET ratio, 18 h; activation: at 70.1 µM (top of the series).
For test [12] the target is unchanged. The test is described as follows: qHTS assay to identify small molecule agonists of the estrogen receptor alpha (ER-alpha) signaling pathway using the BG1 cell line (AID 743079). For activation: % is set by controls: 0 for no effect and ±100 for the full control effect. Note: nearly all actives have a fitted effect of over 20% in size. Note: potency is the fitted concentration of half-maximal effect. Particulars: BG1Luc4E2 cells, ERE-luciferase agonist, 22 h.
Test [13] can be described thus: qHTS assay to identify small molecule antagonists of the estrogen receptor alpha (ER-alpha) signaling pathway using the BG1 cell line (AID 743080; calls by dose curve;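 note: BG1 cells stimulated with 17beta-estradiol alongside compound; % is set by controls: 0 for no effect and ±100 for the full control effect; nearly all actives have a fitted effect of over 25% in size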). A digest of the protocol: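 After 5 days in phenol-red-free 10% charcoal-stripped FBS medium, BG1-Luc-4E2 cells were seeded, left 24 h at 37 C, co-treated with compounds and 17beta-estradiol for 21.5 h, then assayed for viability and luciferase.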

Test [14] is described as follows: qHTS assay to identify small molecule antagonists of the estrogen receptor alpha (ER-alpha) signaling pathway using the BG1 cell line - cell viability counter screen (AID 743081).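 Note: compound given together with 17beta-estradiol as the ER stimulus; nearly all actives have a fitted effect of over 45% in size.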 Note: potency is the fitted concentration of half-maximal effect.
The next test addresses Aromatase (Homo sapiens) (UniProt P11511). Kind of test: qHTS assay to identify aromatase inhibitors (AID 743083). Note: nearly all actives have a fitted effect of over 55% in size. Note: potency is the fitted concentration of half-maximal effect.
A short description of test [15]: qHTS assay for identifying genotoxic compounds that show differential cytotoxicity against isogenic chicken DT40 cell lines with known DNA damage response pathways - Rev3 mutant cell line (AID 743014). Note: nearly all actives have a fitted effect of over 55% in size. Note: potency is the fitted concentration of half-maximal effect.
Test [16] is described as follows: qHTS assay for identifying genotoxic compounds that show differential cytotoxicity against isogenic chicken DT40 cell lines with known DNA damage response pathways - Rad54/Ku70 mutant cell line (AID 743015). Note: nearly all actives have a fitted effect of over 60% in size. Note: potency is the fitted concentration of half-maximal effect.
Test [17] deals with Androgen receptor (Homo sapiens) (UniProt P10275). Kind of test: qHTS assay to identify small molecule antagonists of the androgen receptor (AR) signaling pathway using the MDA cell line (AID 743042). A digest of the protocol:
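MDA-kb2 breast carcinoma cells carrying MMTV-luciferase (AR/GR responsive) were co-treated with compounds and the agonist R1881 for 16 h at 37C. Inhibition read as ONE-Glo luminescence; CellTiter-Fluor fluorescence measured in parallel for cytotoxicity.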

For test [18] the target is unchanged. Kind of test: qHTS assay to identify small molecule agonists of the androgen receptor (AR) signaling pathway (AID 743036; active = well fitted activation curve with a large enough effect in the signal ratio in the repeat runs, with a control signal flat, not every such curve was filed as active; inconclusive = weak or mixed curves, or effect the other way; inactive = no such curve, though single readings can be large or run the other way; the % refers to the signal ratio; note: potency is the fitted concentration of half-maximal effect). In outline:
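Cell-based FRET reporter assay: HEK293 line with a UAS-beta-lactamase construct, compounds added in DMSO, 16 h exposure at 37C, then 2 h substrate step at room temperature and fluorescence intensity read.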

“And” between values parts separate entries of the source, which are not always exact repeats. Equal entries are not always repeated. The source holds several records for some structures; these can differ, active in one and inactive in another. The source made the active and inactive calls. Unless noted, calls come from the whole dose curve; as a rule, active = well fitted curve in the direction sought with a large enough effect in the repeat runs; inconclusive = weak or mixed curves; inactive = no such curve, though single readings can be large; an effect the other way counts as inactive or inconclusive.

Estrogen receptor (Homo sapiens), sequence (P03372 whole entry, looked up): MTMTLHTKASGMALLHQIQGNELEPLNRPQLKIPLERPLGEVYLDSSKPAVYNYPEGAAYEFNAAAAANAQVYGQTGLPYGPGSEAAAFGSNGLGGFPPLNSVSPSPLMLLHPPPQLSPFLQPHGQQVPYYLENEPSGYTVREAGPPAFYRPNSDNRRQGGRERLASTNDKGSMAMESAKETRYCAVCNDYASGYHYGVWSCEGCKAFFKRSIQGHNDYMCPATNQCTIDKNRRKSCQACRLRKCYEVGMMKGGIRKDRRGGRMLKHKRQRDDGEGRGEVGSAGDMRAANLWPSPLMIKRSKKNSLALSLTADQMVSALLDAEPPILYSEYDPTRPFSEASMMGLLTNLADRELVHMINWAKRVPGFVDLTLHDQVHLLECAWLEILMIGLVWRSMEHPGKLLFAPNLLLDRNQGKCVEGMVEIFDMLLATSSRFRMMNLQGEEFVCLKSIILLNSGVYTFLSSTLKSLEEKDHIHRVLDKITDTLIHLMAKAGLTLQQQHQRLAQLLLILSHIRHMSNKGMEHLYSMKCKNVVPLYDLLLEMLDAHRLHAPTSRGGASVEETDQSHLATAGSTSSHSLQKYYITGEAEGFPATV
Aromatase (Homo sapiens), sequence (P11511 whole entry, looked up): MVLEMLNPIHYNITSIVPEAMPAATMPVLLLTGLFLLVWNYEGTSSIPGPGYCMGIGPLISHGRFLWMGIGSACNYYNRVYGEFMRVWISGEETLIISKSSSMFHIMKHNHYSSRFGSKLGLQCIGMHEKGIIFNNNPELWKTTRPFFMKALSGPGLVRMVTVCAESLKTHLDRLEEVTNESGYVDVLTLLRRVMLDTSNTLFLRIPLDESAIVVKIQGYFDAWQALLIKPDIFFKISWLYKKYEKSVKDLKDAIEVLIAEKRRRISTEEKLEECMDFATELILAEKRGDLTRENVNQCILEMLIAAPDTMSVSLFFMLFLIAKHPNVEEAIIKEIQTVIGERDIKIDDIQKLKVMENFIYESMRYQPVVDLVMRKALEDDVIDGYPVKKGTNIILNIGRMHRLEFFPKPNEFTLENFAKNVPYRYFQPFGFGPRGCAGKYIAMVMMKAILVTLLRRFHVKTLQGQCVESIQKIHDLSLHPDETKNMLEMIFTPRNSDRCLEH
Androgen receptor (Homo sapiens), sequence (P10275 whole entry, looked up): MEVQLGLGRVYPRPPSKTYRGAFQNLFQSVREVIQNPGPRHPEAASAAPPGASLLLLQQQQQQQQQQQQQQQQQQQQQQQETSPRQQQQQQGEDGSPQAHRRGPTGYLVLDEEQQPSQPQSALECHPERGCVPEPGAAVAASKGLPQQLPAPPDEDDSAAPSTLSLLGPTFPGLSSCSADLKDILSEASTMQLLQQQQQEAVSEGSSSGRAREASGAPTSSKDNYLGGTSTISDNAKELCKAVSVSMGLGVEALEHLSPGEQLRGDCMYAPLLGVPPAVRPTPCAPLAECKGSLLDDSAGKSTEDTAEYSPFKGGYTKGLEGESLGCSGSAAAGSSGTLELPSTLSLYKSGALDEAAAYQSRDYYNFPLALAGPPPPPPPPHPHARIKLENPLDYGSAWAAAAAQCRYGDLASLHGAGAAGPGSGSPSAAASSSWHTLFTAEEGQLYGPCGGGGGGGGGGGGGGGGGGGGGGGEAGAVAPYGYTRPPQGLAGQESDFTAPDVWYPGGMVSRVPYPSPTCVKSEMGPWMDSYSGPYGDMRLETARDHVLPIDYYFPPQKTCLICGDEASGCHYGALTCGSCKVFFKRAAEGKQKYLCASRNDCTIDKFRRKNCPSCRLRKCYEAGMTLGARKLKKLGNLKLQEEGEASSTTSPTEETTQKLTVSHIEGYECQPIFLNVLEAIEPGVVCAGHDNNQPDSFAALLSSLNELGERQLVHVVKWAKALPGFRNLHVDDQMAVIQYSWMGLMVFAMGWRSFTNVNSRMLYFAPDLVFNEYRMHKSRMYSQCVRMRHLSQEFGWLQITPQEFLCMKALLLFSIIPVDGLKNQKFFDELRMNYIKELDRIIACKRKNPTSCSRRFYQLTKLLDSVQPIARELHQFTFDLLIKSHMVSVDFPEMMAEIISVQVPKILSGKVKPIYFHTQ

Regarding `O=C(c1ccc(O)cc1O)c1ccc(O)cc1O`, the Potency entry in [1], in [2], in [3], in test [4], in test [5] and in test [6] was “inactive” in each case. The Potency entry (in test [8]; in test [9]; in test [10]; in test [13]; in test [14]; with Aromatase (Homo sapiens)) was “inactive” throughout. The Potency is 30.7 µM (active) and 54.5 µM (active) in test [7]; 11 µM [inconclusive] (active) and 9.77 µM [inconclusive] (active) in [11]; 4.33 µM (active) and 15.4 µM (active) in test [12].
Take `NC(=NCCCCCCN=C(N)/N=C(\N)Nc1ccc(Cl)cc1)/N=C(\N)Nc1ccc(Cl)cc1`: the Potency in test [1] is 21.3 µM (active) [middle of 5 runs]; in [15], 15.3 µM (active) [middle of 5 runs]; in test [6], 8.56 µM (active) [middle of 5 runs]; in test [10], 25 µM (active) [middle of 4 runs]; in [14], “inactive and 68.2 µM (active)”; with Aromatase (Homo sapiens), 24.1 µM (active) [middle of 4 runs]. For the same compound, the Potency result in [5] and in [8] was “inactive” in each case.
Regarding `CC1=NC(C)OC1C` (configuration not stated), the Potency result in [1], in test [15], in test [16], in test [3], in [4] and in test [5] was “inactive” each time. Moreover, the Potency entry in test [6], in test [8], in test [10], in [11], in test [13] and in [14] was “inactive” in each case. The Potency entry in the test with Aromatase (Homo sapiens) was “inactive”.
As to `CCC(C)(C)C1CCCCC1OC(C)=O` (configuration not stated), the Potency result in test [1], in test [2], in test [16], in [3], in test [6] and in test [7] was “inactive” throughout. The Potency result in test [8], in test [9], in test [10], in [11], in test [13] and in [14] was “inactive” throughout. The Potency result in the test with Aromatase (Homo sapiens) is “inactive”. The activation in test [12] (at 70.3 µM (top of the series)) was 7.91% (inactive).
Consider `O=C(c1ccc(F)cc1)C1CCN(CCn2c(=O)[nH]c3ccccc3c2=O)CC1`, for which the Potency result in [1], in test [15], in test [3], in test [4], in test [5] and in [17] was “inactive” in each case. The Potency result in test [6], in [7], in [8], in [9], in [10] and in [11] was “inactive” in each case. In addition, the Potency entry (in test [13]; in test [14]; with Aromatase (Homo sapiens)) was “inactive” in each case. Further, the activation in test [12] (at 70.3 µM (top of the series)) is 21.8% (inactive).
On to `O=c1cccccc1O`, for which the Potency entry in [1], in test [5], in [8], in [9], in [10] and in test [11] was “inactive” in each case. For the same compound, in test [14], the Potency entry is “inactive”. Moreover, the Potency was 27.8 µM (active) in [15]; 55.5 µM (active) in [16]; 44.5 µM (active) in [3]; 19.7 µM (active) in test [6]; 17.6 µM (active) in test [7]. The activation in [12] (at 95 µM (top of the series)) was -8.54% (inactive).
Consider `CC(C)=CCOc1ccc(/C=C/C(=O)c2ccc(OCC=C(C)C)cc2OCC(=O)O)cc1`, for which the Potency entry in test [1], in test [2], in test [3], in [4], in test [5] and in test [17] was “inactive” each time. The Potency entry (in test [10]; in test [11]; in test [13]; in test [14]; with Aromatase (Homo sapiens)) was “inactive” throughout. In addition, the Potency in [7] is 26.6 µM (active); in [9] it was 16.9 µM [inconclusive] (active). In addition, the activation in test [12] (at 70.3 µM (top of the series)) is -17.4% (inactive).
`O=C1CCCc2c1cc1ccc3cccc4ccc2c1c34`: the Potency entry in [1], in test [2], in test [3], in [4], in test [5] and in [17] was “inactive” throughout. The Potency entry (in test [6]; in [10]; in [14]; with Aromatase (Homo sapiens)) was “inactive” each time. Besides, the Potency in test [18] was 14 µM (active); in [12], 3.9 µM (active).
As for `O=c1[nH]cnc2nc[nH]c12`, the Potency entry in test [1], in [15], in test [3], in test [5], in test [6] and in [7] was “inactive” each time. The Potency result in [8], in [9], in test [10], in [11], in test [13] and in test [14] was “inactive” each time. The Potency result with Aromatase (Homo sapiens) is “inactive”. In addition, the activation in test [12] (at 70.3 µM (top of the series)) was 8.82% (inactive).
For `C=C(C)C(=O)OCC(O)COc1ccc(C(C)(C)c2ccc(OCC(O)COC(=O)C(=C)C)cc2)cc1` (configuration not stated), the Potency in test [2] is 5.45 µM (active); in test [15], 6.86 µM (active); in test [16], 6.86 µM (active); in test [3] it was 24.5 µM (active); in test [10], 43.6 µM (active); in the test with Aromatase (Homo sapiens), 30.6 µM (active). The Potency result in test [8] and in [11] was “inactive” each time.
As for `Oc1ccc(N=Nc2ccccc2)cc1`, the Potency in test [15] is 61.9 µM (active); in [6], 49.2 µM (active); in test [7], 61.9 µM (active); in test [9], 39.4 µM [inconclusive] (active); in test [11], 49.6 µM [inconclusive] (active); in [12], 6.19 µM (active). Also, the Potency entry (in test [4]; in test [17]; in [8]; in the test with Aromatase (Homo sapiens)) was “inactive” in each case.
